Bioassay records (PubChem BioAssay)
AI-2 QS mod = Vibrio harveyi AI-2 quorum sensing modulation; activity change, % at 7.5 µM; AID 2094; Vibrio harveyi JMH597 AI-2 luminescence/OD600 ratio, 9 h; hits give low values; strain lacks LuxN and CqsS sensors; 0 = neutral-control median; 300,000 tested, 0.4% active; in the data active means activity change below about -75%, passing the limit was not always enough;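 further: luminescence divided by OD600 gain over 9 h not by final OD600 alone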
SMARCA2 activ = activators of SMARCA2 function | MG213 cells, MMTV-luciferase reporter, dexamethasone, overnight | activation, % at 9.1 µM | 370,000 tested, 1% active | AID 652017; in the data active means activation above about 7.8%;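 further: 0% = vehicle wells and 100% = reference activator wells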
HSP90 inh = HSP90 refolding inhibition in rabbit reticulocyte lysate. AID 1789. 290,000 tested, 0.91% active. inhibition, % at 5.6 µM. luciferase refolding luminescence, 3 h;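 active means inhibition above the screen-wide mean plus 3 SD, computed separately per campaign, cut at about 16% in these data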;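 further: 0% = DMSO wells and 100% = 60 µM geldanamycin wells; inhibitors lower the luminescence because luciferase stays unfolded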
PG9 binder = small molecules binding HIV-1 gp120 antibody PG9. AID 624416. 360,000 tested, 0.43% active. TR-FRET gp120-PG9 antibody binding. inhibition, % at 6.7 µM; in the data active means inhibition above about 8.5%
HSF1 inhib = HSF1 inhibition; NIH3T3-HGL HSE-luciferase, MG132-induced, luminescence 8 h; hits give low values; activity change, negative = inhibition, % at 7.5 µM (by protocol); 300,000 tested, 0.77% active; AID 2098;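 active means more than half of replicate wells show activity change below -50%, luminescence cut by over half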;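 further: luciferase reports HSF-1 transcriptional activity via heat shock element; 0% = median of DMSO wells and -100% = zero luminescence signal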
GAA850 FXN act = increases GAA850 frataxin promoter reporter activity; HEK293 lucGAA850 FXN promoter luciferase reporter, 24 h; percent of 10 µM SAHA response; activation, % at 6 µM; 360,000 tested, 0.56% active; AID 540364;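 active means activation above the average of all compounds screened plus 3 SD, cutoff fixed separately per campaign, cut at about 7.5% in these data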;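 further: 0% = DMSO wells and 100% = 10 µM SAHA wells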
Active calls of the source: *; · = no result shown. Shown are actives, neighbours in structure and some others; about 3.4% of the full set was active somewhere.

SMILES	AI-2 QS mod	SMARCA2 activ	HSP90 inh	PG9 binder	HSF1 inhib	GAA850 FXN act
CC(C)Cc1cc(C(=O)Nc2ccc(Br)cc2)no1	13	0	-11	-4	-33	6
O=C(Nc1ccc(-c2nc3cccnc3s2)cc1)C1CCCO1 (stereo unspecified)	24	1	60*	1	-59*	-3
COc1n[nH]c(C(=O)Nc2nc3ccccc3s2)c1[N+](=O)[O-]	62	2	-4	-2	-65*	4
Cc1ccc(-c2c(NC(=O)Nc3ccc(F)cc3)nc3ncccn23)cc1	·	1	·	·	·	·
CC(C)CCN(C)C1CCN(C(=O)NCc2ccccc2)CC1	·	-8	·	·	·	·
CCCCC1Cc2[nH]c(=S)[nH]c(=O)c2C(c2ccc(F)cc2)O1 (stereo unspecified)	·	-2	·	-1	·	·
COc1cccc(CNc2nc3cc(-c4ccsc4)sc3c(=O)n2C)c1OC	·	-8	·	2	·	-2
O=C(O)c1cccc(NC(=O)c2ccccc2NC(=O)c2ccccc2F)c1	34	-3	0	1	-68*	0
CN1CCN(C(c2ccc(Br)cc2)c2cc(Cl)c3cccnc3c2O)CC1 (stereo unspecified)	-141*	-4	6	0	5	0
CS(=O)(=O)N(CC(=O)NCCSC1CCCCC1)c1ccc2c(c1)OCO2	2	-1	-2	-4	-67*	2
O=C(NCc1ccncc1)C1CCN(S(=O)(=O)c2cccc(C(F)(F)F)c2)CC1	-1	-4	1	-1	-53*	0
COC(=O)C(c1ccccc1)C(C(=O)OC)c1ccccc1 (stereo unspecified)	9	-2	1	-3	-4	1
c1ccc(Cn2c(-c3cncs3)nc3ccccc32)cc1	13	1	0	4	28	3
NC(=O)NC(=O)CN1C(=O)NC(c2ccccc2)(c2ccccc2)C1=O	7	-5	4	-2	-38	0
O=C1C(=Cc2ccco2)CCC1=Cc1ccco1	·	-4	·	3	·	3
O=C(Nc1ccc(F)cc1)OCc1cn(Cc2ccccc2C(F)(F)F)nn1	·	-2	·	·	·	·
NC(=O)COC(=O)c1cc(=O)[nH]c2ccccc12	15	-2	-1	0	-62*	2
CCOc1ccccc1NC(=O)Cn1c(-c2ccc(Cl)cc2)noc1=O	39	-3	2	2	-65*	1
O=C(CCl)Nc1cn(-c2ccccc2)nc1-c1ccc(F)cc1	-18	1	-4	1	-84*	1
COc1ccc([C@@H]2[C@@H]3C(=O)N(C(C)(C)C)C(=O)[C@@H]3[C@]3(Cc4ccc(Cl)cc4)C(=O)N(c4cccc(Br)c4)C(=O)N23)cc1	20	0	6	3	1	1
CCC(C)Nc1nc(Cl)nc(N(C#N)CN2C(=O)c3ccccc3S2(=O)=O)n1 (stereo unspecified)	-14	6	-3	-2	54	2
O=C(Nc1cccc(S(=O)(=O)NC2=NCCC2)c1)c1ccccc1	·	5	·	0	·	0
CCOc1cc(CNc2ccc3c(c2)OCCO3)cc(Br)c1OC	34	-6	6	-1	-47	-14
CN(C)C(=O)CSc1n[nH]c(=O)[nH]c1=O	2	0	6	0	-89*	0
CCn1c(COc2ccc(C)cc2)nnc1SCC(=O)Nc1ccc2c(c1)OCCO2	10	1	-2	-2	-71*	-4
SMILES	AI-2 QS mod	SMARCA2 activ	HSP90 inh	PG9 binder	HSF1 inhib	GAA850 FXN act
O=C(COc1ccc(Cl)cc1)Nc1nnc(-c2ccc3c(c2)CCCC3)o1	18	0	2	-1	8	0
O=[N+]([O-])c1ccccc1/C=C/C1Nc2cccc3cccc(c23)N1	·	0	·	·	·	·
O=C(COC(=O)c1ccccc1O)Nc1cccnc1Cl	13	-3	0	1	0	3
COc1ccc(-c2cc(-c3cccs3)nc3sc(C#N)c(N)c23)cc1	29	-2	8	4	-7	3
C[C@H](O)[C@@H]1C(=O)N2CCc3c([nH]c4cccc(-c5ccccc5)c34)[C@@H]2C[C@@H]1N(C)C(=O)c1ccco1	·	-1	·	-2	·	·
N#Cc1cccn1-c1nccs1	6	0	2	1	-86*	3
